Screening data deposited in PubChem by National Center for Advancing Translational Sciences (NCATS).
Pol beta inh = qHTS Assay for Inhibitors of DNA Polymerase Beta; AID 485314, 2010; 340,000 tested, 1.3% active; Potency, µM (highest dose often 114 µM), usual class: inhibitors; P06746; Pol beta primer extension/strand displacement, fluorescence kinetic
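Reaction started by 50 nM substrate onto compound-treated Pol beta (10 nM, 15 min preincubation, room temperature); plates read at 0 min and 10 min. Normalized concentration-effect data fitted by four-parameter Hill equation.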
Pol kappa inh = qHTS for Inhibitors of Polymerase Kappa; DNA polymerase kappa (Homo sapiens), Q9UBT6; purified Pol kappa, fluorescent DNA synthesis assay, 10 min; Potency, µM (series often up to 107 µM), usual class: inhibitors; 400,000 tested, 0.53% active; AID 588579, 2011
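Kinetic fluorescence readout at 0 and 10 min followed reaction start with substrate at 50 nM final. Beforehand, enzyme (10 nM Pol kappa) stood 15 min with compound at room temperature; buffer-only wells were negative controls.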
Pol iota inh = qHTS for Inhibitors of Polymerase Iota; DNA polymerase iota (Homo sapiens), Q9UNA4; Pol iota fluorescent replication assay, 10 min; Potency, µM (series often up to 115 µM), hits mostly inhibitors; 390,000 tested, 1% active
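Fluorescent replication assay read twice, at 0 min and 10 min after adding 50 nM (final) substrate. Enzyme (10 nM) and compounds were first incubated 15 min at room temperature; enzyme-free buffer wells were negative controls.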
APEX1 inh = qHTS Assay for Inhibitors of the Human Apurinic/apyrimidinic Endonuclease 1 (APE1). DNA repair nuclease/redox regulator APEX1 (Homo sapiens), P27695. recombinant APE1, TAMRA/BHQ-2 abasic DNA cleavage fluorescence. Potency, µM (highest dose often 65.8 µM), most hits filed as inhibitors. 350,000 tested, 0.35% active; also: nearly all actives have a fitted effect of over 55% in size
Target sequence (P27695 whole entry, looked up): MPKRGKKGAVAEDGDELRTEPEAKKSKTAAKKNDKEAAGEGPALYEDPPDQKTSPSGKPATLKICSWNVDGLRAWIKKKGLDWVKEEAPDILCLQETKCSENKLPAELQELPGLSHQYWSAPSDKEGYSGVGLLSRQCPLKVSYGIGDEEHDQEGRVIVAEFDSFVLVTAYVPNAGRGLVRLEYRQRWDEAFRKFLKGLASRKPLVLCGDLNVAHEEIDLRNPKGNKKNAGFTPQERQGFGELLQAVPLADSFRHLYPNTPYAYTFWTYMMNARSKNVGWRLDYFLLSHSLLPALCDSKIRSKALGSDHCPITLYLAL
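Activity was derived from the fluorescence gain between first and third kinetic reads (60 s intervals, ex 525/em 598 nm) after 50 nM THF-abasic TAMRA/BHQ-2 duplex was added to 0.75 nM APE1 preincubated 15 min with compound.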
Pol eta inh = qHTS for Inhibitors of Polymerase Eta; recombinant Pol eta, fluorescent DNA replication assay; Potency, µM (titrated, usually from 114 µM), most hits filed as inhibitors; 390,000 tested, 1.2% active
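Fluorescent replication assay: 50 nM final substrate added after a 15 min room-temperature compound preincubation with 10 nM enzyme. Signal taken at 0 min and again at 10 min.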
GLS inhibitor = qHTS for Inhibitors of Glutaminase (GLS) | Glutaminase kidney isoform, mitochondrial (Homo sapiens), O94925 | GLS enzymatic activity, qHTS titration | Potency, µM (highest dose often 45.5 µM), actives largely listed as inhibitors | 410,000 tested, 0.21% active | AID 624170, 2012
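Compounds were pin-transferred onto hKGA, after which L-glutamine (1 mM solution) and a detection mix of glutamate oxidase, HRP and Amplex Red were added. Initial and 30 min RT fluorescence reads were collected.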
TbPGK inh = qHTS for inhibitors of Phosphogylcerate Kinase: Hit Validation Screen; AID 686980, 2013; Potency, µM (series often up to 57.5 µM), hits mostly inhibitors; TbPGK coupled GAPDH assay, Kinase-Glo luminescence; shares compounds with Pol kappa inh; 500 tested, 79% active; also: nearly all actives have a fitted effect of over 65% in size
Target sequence (P07378 whole entry, looked up): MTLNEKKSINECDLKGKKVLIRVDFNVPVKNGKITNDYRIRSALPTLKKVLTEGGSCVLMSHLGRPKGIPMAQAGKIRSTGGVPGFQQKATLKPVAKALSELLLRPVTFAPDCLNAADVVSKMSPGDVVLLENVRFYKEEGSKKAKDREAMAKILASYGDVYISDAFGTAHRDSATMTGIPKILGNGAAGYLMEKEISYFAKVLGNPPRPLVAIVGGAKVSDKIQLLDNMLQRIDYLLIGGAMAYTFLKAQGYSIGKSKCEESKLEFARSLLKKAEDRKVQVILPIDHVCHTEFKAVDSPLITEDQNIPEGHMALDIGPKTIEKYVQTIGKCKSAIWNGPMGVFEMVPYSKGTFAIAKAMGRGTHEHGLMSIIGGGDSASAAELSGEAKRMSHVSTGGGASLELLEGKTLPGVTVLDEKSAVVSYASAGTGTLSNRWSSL
Pol iota confirm = qHTS for Inhibitors of Polymerase Iota: Confirmatory Assay for Cherry-picked Compounds. 1,500 tested, 77% active. shares compounds with Pol kappa inh. Potency, µM, hits mostly inhibitors. Pol iota primer extension, TAMRA/BHQ fluorescence
A number is an active result; 0 = inactive; ? = inconclusive; - = not tested or not shown; [ ] = dose if it differs, or a comment. Rows were chosen to be rich in hits. Some 2.4% of all compounds tested hit in one or more screens of this group. Calls follow the shape of the dose curve; as a rule, active = well fitted curve in the direction sought with a large enough effect; inconclusive = small, poorly fitted or top-dose-only effect, or another doubt; inactive = no such curve, though single readings can be large; an effect the other way counts as inactive or inconclusive.

SMILES | Pol beta inh | Pol kappa inh | Pol iota inh | APEX1 inh | Pol eta inh | GLS inhibitor | TbPGK inh | others
O=C(COc1ccc2c(c1)OCO2)Nc1nccs1 | 0 | 0 | 0 | 0 | 0 | 0 | ?
CC1(C)CC(N=c2cc(-c3ccccc3)oc3ccc(Cl)cc23)CC(C)(C)N1 | 3.98µM | ? | ? | 0 | ? | 0 | - | Pol iota confirm=18.9
N/C(=N\OC(=O)c1cccs1)c1ccccc1 | 0 | 0 | 0 | 0 | 0 | 0 | 16µM
COc1ccccc1C(=O)Nc1nnc(SCC(=O)Nc2ccc3c(c2)oc2ccccc23)s1 | 0 | 0 | ? | 0 | 0 | 0 | -
COc1cc(/C=N/NC(=O)c2ccncc2)ccc1OC(C)=O | 0 | 0 | 0 | 0 | 0 | 0 | -
Cc1nc(SCC(=O)Nc2ccc3c(c2)OCCO3)nc(C)c1C | 0 | 0 | 0 | 0 | 0 | 0 | -
Cc1ccccc1N=CC1=C(O)c2ccccc2C1=O | 0 | 0 | 0 | 0 | 0 | 0 | 10µM
COc1ccc(-c2noc(N3CCN(c4cccc(Cl)c4)CC3)n2)cc1OC | 0 | 0 | ? | - | 0 | 0 | -
CCOc1ccc(OCC(=O)Nc2nccs2)cc1 | 0 | 0 | 0 | 0 | 0 | 0 | 13µM
Cc1nn(-c2nc3ccccc3[nH]2)c(=O)c2ccccc12 | 0 | 0 | 0 | ? | 0 | 0 | 2.9µM
Cc1csc(N=Nc2ccc(N(C)C)cc2)[n+]1[O-] | - | - | - | - | ? | 0 | 13µM
COc1ccccc1C(=O)COC(=O)CSC(C)C(=O)Nc1cc(C)on1 (stereo unspecified) | - | 0 | 0 | 0 | 0 | 0 | -
Cc1ccc(NC(=O)CS(=O)CC(=O)Nc2ccc(N3CCOCC3)cc2)cc1Cl (stereo unspecified) | 25.1µM | ? | 17.8µM | ? | ? | 0 | - | Pol iota confirm=?
O=C(O)c1ccc(N/N=C/c2ccc3c(c2)OCO3)cc1 | 0 | 0 | 0 | 0 | 0 | 0 | 10µM
COc1ccc(-c2nc3c(C#N)c[nH]n3c2NC2CCCCC2)c(OC)c1 | 0 | 0 | 0 | - | 0 | ? | -
O=C(O)c1ccc(N/N=C/c2ccc(-c3cc(Cl)ccc3Cl)o2)cc1 | ? | 0 | ? | ? | 79µM | 0 | - | Pol iota confirm=?
CCCCCC(=O)Nc1cc(S(=O)(=O)O)cc2cc(S(=O)(=O)O)cc(O)c12 | - | 1.41µM | 1µM | - | 0 | 1.78µM | 0.231µM
O=C1N=C(N2CCOCC2)S/C1=C\c1ccc(OS(=O)(=O)c2ccccc2)cc1 | 0 | 0 | 0 | 0 | 0 | 0 | -
Oc1ccc(C[C@H]2CNCCN2CCc2cccc3ccccc23)cc1 | - | 0 | ? | 0 | 0 | ? | ?
Cc1ccc(S(=O)(=O)C(CNC(=O)COc2ccccc2)c2cccs2)cc1 (stereo unspecified) | 13µM | 0 | 0 | - | 0 | ? | ?
Cc1[nH]cnc1C(=O)N/N=C/c1c(Cl)cccc1Cl | 0 | 0 | 0 | 0 | 0 | 0 | 12µM
Cc1ccnc(N2C(=O)c3ccccc3C2O)c1 (stereo unspecified) | 0 | 0 | 0 | 0 | 0 | 0 | 10µM
O=C1c2ccccc2-c2nnc(-c3ccccc3)cc21 | 0 | 0 | ? | 0 | 0 | 0 | 12µM
COc1cccc(CNCCSc2nnnn2C)c1OCc1ccc(Cl)cc1Cl | 0 | 0 | 0 | - | 0 | 0 | 0
CCc1ccc(NCc2cc3cc4c(cc3n(CC(=O)Nc3ccc(OC)cc3)c2=O)OCO4)cc1 | 0 | 0 | 0 | - | 0 | 0 | -
SMILES | Pol beta inh | Pol kappa inh | Pol iota inh | APEX1 inh | Pol eta inh | GLS inhibitor | TbPGK inh | others
CC(=O)N(c1ccccc1C)C1CCCC1 | 0 | 0 | 0 | 0 | 0 | 0 | -
Cc1ccnc(NC(=O)c2ccc3c(c2)OCO3)c1 | 0 | 0 | 0 | 0 | 0 | 0 | 21µM
Cc1ccsc1C(=O)N/N=C/c1ccc2c(c1)OCO2 | 0 | 0 | 0 | 0 | 0 | 0 | 18µM
CC(=O)Nc1ccc(NC(=O)c2sc(-c3ccccc3)nc2C)cc1 | 0 | 0 | 0 | 0 | 0 | 0 | -
O=C(NCc1ccccc1)c1ccc(CS(=O)(=O)Cc2ccccc2F)o1 | 0 | 0 | 0 | 0 | 0 | 0 | -
Cc1cc(C)nc(SCC(=O)Nc2ccccc2[N+](=O)[O-])n1 | 0 | 0 | 0 | 0 | 0 | 0 | -
COC(=O)c1c(NC(=O)C2C3CCC(O3)C2C(=O)O)sc2c1CCCCCC2 (stereo unspecified) | 0 | 0 | 0 | 0 | 0 | 0 | -
CC(=O)Nc1ccc(NC(=O)CSc2nc3nc(-c4cccs4)cc(C(F)(F)F)c3c(=O)[nH]2)cc1 | 0 | 0 | 0 | 0 | 0 | 0 | -
O=C(/C=C/c1ccc([N+](=O)[O-])cc1)Oc1ccc(/C=N/NC(=O)c2ccncc2)cc1 | 0 | 22µM | 79µM | 0 | ? | 0 | - | Pol iota confirm=?
COc1ccc(C)cc1NC(=O)C(=O)c1cn(CC(=O)N2CCCC2)c2ccccc12 | 0 | 0 | 0 | 0 | 0 | 0 | -
CCOC(=O)N1CCN(C(=O)c2cc(OC)c(OC)c(OC)c2)CC1 | 0 | 0 | 0 | 0 | 0 | 0 | -
CN(C)CCn1nnnc1SCC1=C(C(=O)O)N2C(=O)[C@@H](NC(=O)Cc3csc(N)n3)[C@@H]2SC1 | - | ? | - | - | - | 0 | -
CCn1c(SCC(=O)Nc2ccc3c(c2)OCCO3)nnc1-c1cccnc1 | 0 | 0 | 0 | 0 | 0 | 0 | -
O=C(CN1C(=O)/C(=C\c2ccco2)SC1=S)Nc1ccc(O)cc1C(=O)O | 0.398µM | 0 | ? | 0 | 8.91µM | ? | 25.9µM
O=C(COC(=O)c1ccc(S(=O)(=O)NCc2ccco2)cc1)NCc1ccccc1 | - | ? | ? | 0 | 0 | 0 | -
O=C(COc1ccc(Cl)cc1Cl)Nc1ccccn1 | 0 | 0 | 0 | 0 | 0 | 0 | 18µM
Oc1ccc(CNc2cccnc2)c2cccnc12 | - | - | - | - | - | - | - | Pol iota confirm=?
Cc1cc(C)c2c(n1)sc1c(O)cc(=O)[nH]c12 | ? | 79.4µM | ? | ? | 79.4µM | 0 | - | Pol iota confirm=47.4
COc1c(N2CCN(C(=S)NCc3ccccc3)C(C)C2)c(F)cc2c(=O)c(C(=O)O)cn(C3CC3)c12 (stereo unspecified) | 28.2µM | ? | 15.8µM | 0 | 31.6µM | 0 | - | Pol iota confirm=53.2
CC1CCCC(NC(=O)CCNC(=O)c2ccc(Br)cc2)C1C (stereo unspecified) | - | ? | 0 | 0 | 0 | 0 | -
O=C(C1=C(O)C(=O)N(Cc2ccco2)C1c1cccc(Cl)c1)c1ccco1 (stereo unspecified) | 0 | 0 | 0 | 0 | 0 | 0 | -
